This test has as its system Bacillus 1 (Bacillus foraminis). Nature of the test: relative growth (AUC of 72 h growth curve relative to DMSO control, dAUC) (ratio); higher = more growth (less inhibition), active = hit call of the paper. Conditions: 20 µM;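 active = growth AUC significantly below the DMSO wells by Dunnett test; inactive = the rest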. On the procedure: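 Environmental bacterial isolates (Iceland stream sediment and Silwood Park soil) and whole stream-sediment communities were grown in LB from a 1:100 dilution with each pesticide at 20 µM (1% DMSO). A600 was read hourly for 72 h and the area under a spline-fitted growth curve (AUC) was computed. dAUC is the mean AUC of 3 biological replicates divided by the mean AUC of the DMSO controls. Significance was tested by Dunnett's test against the DMSO control.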
Regarding `CCSC(C)CC1CC(=O)C(/C(CC)=N/OC/C=C/Cl)=C(O)C1` (mixture of isomers), the relative growth was 1.06 (inactive).

Turning to `C[C@@H]1[C@@H](c2ccc(Cl)cc2)SC(=O)N1C(=O)NC1CCCCC1`, the relative growth was 1.06 (inactive).

`CNC(=O)c1cc(C#N)cc(C)c1NC(=O)c1cc(Br)nn1-c1ncccc1Cl`: the relative growth is 0.935 (inactive).

For the compound `CC1(C)[C@H](C(=O)O[C@H](C#N)c2cccc(Oc3ccccc3)c2)[C@@H]1C=C(Br)Br`, the relative growth was 1.1 (inactive).

For `CCCCC(C#N)(Cn1cncn1)c1ccc(Cl)cc1` (stereo not given), the relative growth is 0.889 (inactive).

On to `Nc1c(Cl)c(F)nc(OCC(=O)O)c1Cl`, for which the relative growth was 1.02 (inactive).

Take `CCOC(=O)CC(SP(=S)(OC)OC)C(=O)OCC` (stereo not given): the relative growth was 1.05 (inactive).

Turning to `O=C(NC(=O)c1c(F)cccc1F)Nc1ccc(OC(F)(F)C(F)OC(F)(F)F)c(Cl)c1` (stereo not given), the relative growth is 0.942 (inactive).

On to `Oc1ccc(Cl)cc1Cc1cc(Cl)ccc1O`, for which the relative growth was 0.81 (inactive).

For `CCNC(=O)NC(=O)/C(C#N)=N/OC`, the relative growth is 1.04 (inactive).

For the compound `CC(Oc1ccc(Oc2nc3ccc(Cl)cc3o2)cc1)C(=O)O` (stereo not given), the relative growth is 1.02 (inactive).

As for `C#CCOc1ccc(CCNC(=O)C(OCC#C)c2ccc(Cl)cc2)cc1OC` (stereo not given), the relative growth is 1.06 (inactive).

`C[N+](C)(C)CCCl`: the relative growth is 0.969 (inactive).

For the compound `O=C1C2CC=CCC2C(=O)N1SC(Cl)(Cl)Cl` (stereo not given), the relative growth was 0.939 (inactive).

On to `CCCC(Cn1cncn1)c1ccc(Cl)cc1Cl` (stereo not given), for which the relative growth is 1.1 (inactive).

`COc1ccc(-c2ccccc2)cc1NNC(=O)OC(C)C`: the relative growth was 1.03 (inactive).

Take `COCC(=O)N(c1c(C)cccc1C)[C@H](C)C(=O)OC`: the relative growth was 1.06 (inactive).

For `CO/N=C(/C(=O)OC)c1ccccc1CO/N=C(\C)c1cccc(C(F)(F)F)c1`, the relative growth was 0.972 (inactive).

Take `O=C1C=C(N(Cc2ccc(Cl)nc2)CC(F)F)CO1`: the relative growth was 0.945 (inactive).

As for `CCCN(CCC)C(=O)SCc1ccccc1`, the relative growth is 0.998 (inactive).

For `Cc1cc(C(C#N)c2ccc(Cl)cc2)c(Cl)cc1NC(=O)c1cc(I)cc(I)c1O` (stereo not given), the relative growth was 0.695 (inactive).

Consider `CCCCOC(=O)[C@H](C)Oc1ccc(Oc2ccc(C#N)cc2F)cc1`, for which the relative growth was 1.07 (inactive).

Consider `CS(=O)(=O)c1ccc(C(=O)C2C(=O)CCCC2=O)c([N+](=O)[O-])c1`, for which the relative growth is 0.961 (inactive).

In the case of `CCC(=O)Nc1ccc(Cl)c(Cl)c1`, the relative growth is 0.957 (inactive).

As to `CCc1cc(C)cc(CC)c1-c1c(OC(=O)C(C)(C)C)n2n(c1=O)CCOCC2`, the relative growth is 0.912 (inactive).

`O=C(Nc1ccccc1-c1ccc(Cl)cc1)c1cccnc1Cl`: the relative growth was 1.01 (inactive).

`N#Cc1cc(Br)c(O)c(Br)c1`: the relative growth was 0.916 (inactive).

In the case of `C[N+]1(C)CCCCC1`, the relative growth is 1.04 (inactive).

For the compound `CCc1nn(C)c(C(=O)NCc2ccc(Oc3ccc(C)cc3)cc2)c1Cl`, the relative growth was 1.05 (inactive).

For the compound `CO/C=C(/C(=O)OC)c1ccccc1COc1cccc(C(F)(F)F)n1`, the relative growth is 1.05 (inactive).

Regarding `CC(C)N1C(=O)c2ccccc2NS1(=O)=O`, the relative growth was 1.01 (inactive).

Regarding `CCOC(=O)OC1=C(c2cc(C)ccc2C)C(=O)N[C@]12CC[C@@H](OC)CC2`, the relative growth is 1.03 (inactive).

Turning to `COc1cccc(C(=O)NN(C(=O)c2cc(C)cc(C)c2)C(C)(C)C)c1C`, the relative growth was 0.966 (inactive).

Regarding `COCC(=O)N(c1c(C)cccc1C)C(C)C(=O)OC` (stereo not given), the relative growth is 1.11 (inactive).

With `CCc1cccc(C)c1N(C(=O)CCl)[C@@H](C)COC`, the relative growth was 1.06 (inactive).

For the compound `CCCCN(CCCC)SN(C)C(=O)Oc1cccc2c1OC(C)(C)C2`, the relative growth is 1.03 (inactive).

On to `CC(C)N(C(=O)COc1nnc(C(F)(F)F)s1)c1ccc(F)cc1`, for which the relative growth was 0.999 (inactive).

With `COC(=O)NC(=S)Nc1ccccc1NC(=S)NC(=O)OC`, the relative growth is 0.942 (inactive).

As to `CC1=NNC(=O)N(/N=C/c2cccnc2)C1`, the relative growth is 1.16 (inactive).

Consider `CNC(=O)Oc1cccc2ccccc12`, for which the relative growth was 1.05 (inactive).

These data come from the supplement of paper PMC12067926.
